High-throughput results as filed in PubChem.
L major viab: inhibitors of Leishmania major promastigote growth; Leishmania major promastigotes, resazurin fluorescence viability; inhibition, % at 10 µM; 200,000 compounds, 9% hits; in the data active = inhibition above about 50%;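 also: promastigotes grown with compound for 44 hours at 28 °C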
CHOP inh: blocks CHOP induction under ER stress; CHO-K1 CHOP-promoter luciferase, tunicamycin-induced, 15-18 h; inhibition, % at 10 µM; 220,000 compounds, 3.8% hits; AID 2732;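 active = compounds that reduced the stress-induced luciferase reporter signal by more than about 70% of percent inhibition, limit read from the data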
WT yeast gro inh: growth inhibition of WT yeast, mitochondrial fusion screen; mitochondrial fusion phenotypic screen, WT strain; inhibition, % at 10 µM; 190,000 compounds, 2.1% hits; AID 1362; in the data active = inhibition above about 58%; tested in S. cerevisiae
Arbovirus inh: arbovirus infection inhibition | arbovirus infection cell-based antiviral screen | inhibition, % at 10 µM | 200,000 compounds, 0.37% hits | AID 1251; in the data active = inhibition above about 30%
Each line names hits and unclear results; the compound was inactive in the other large screens. An excerpt weighted towards active compounds, which were near 12% of everything screened.

Cc1ccc(CNC(=O)CN(c2cccc([N+](=O)[O-])c2)S(C)(=O)=O)cc1	none
O=C1/C(=C/c2ccccc2)Oc2cc(OC(=O)N3CCOCC3)ccc21	L major viab 73.6
Cc1cc(C)cc(NC(=O)c2ccc3nc[nH]c3c2)c1	L major viab 85.5
O=C(CC1NC(=S)NC1=O)c1ccc(Cl)cc1 (stereo not given)	none (no result: L major viab, WT yeast gro inh, Arbovirus inh)
COCCN(C(=S)Nc1ccc(C)c(C)c1)C(C)c1ccco1 (stereo not given)	WT yeast gro inh 60
CC[n+]1c(/C=C/N(C)c2ccccc2)oc2ccc(F)cc21	L major viab 84
CSc1cccc(NS(=O)(=O)c2ccccc2)c1	none
Cc1cc2oc(=O)cc(CN3CCN(Cc4ccc5c(c4)OCO5)CC3)c2cc1C	L major viab 94
Cc1cc(C)c(NC(=O)c2cc3c(nc4sccn43)s2)c(C)c1	WT yeast gro inh 74.9
COc1ccccc1NC(=O)O/N=C(\N)c1ccccc1	none (no result: L major viab, WT yeast gro inh, Arbovirus inh)
COC(CN(C(=O)CCl)C(C(=O)NC1CCCCC1)c1ccccc1C)OC (stereo not given)	L major viab 68
CCn1cc(C(=O)NCc2ccccc2)c(=O)c2cc(F)c(N3CCN(C(=O)c4ccco4)CC3)cc21	L major viab 95
CNC(=O)CCC(=O)Nc1ccc(C)cc1	none
Cc1ccc(/C=C2\C(=O)Nc3ccccc32)o1	L major viab 99.4
COc1ccc(CCC(=O)OCC(=O)c2ccc(C)cc2)cc1	none
N#C/C(=C\c1cn(Cc2ccc(F)cc2)c2ccccc12)C(=O)NCc1ccco1	CHOP inh 77
C=C(C)c1cccc(C(C)(C)NC(=O)Nc2ccc(C(N)=O)cc2)c1	none
COc1ccc(CC(C)N2CCN(c3ccccc3)CC2)cc1OC (stereo not given)	L major viab 77.8
O=C(c1cc(-c2cccc(O)c2)on1)N1CCN(C(c2ccccc2)c2ccccc2)CC1	CHOP inh 78.0
Cc1ccccc1OCC(O)Cn1c2ccccc2c2ccccc21 (stereo not given)	L major viab 91.2, CHOP inh 90.3
Cc1cccc(C)c1Oc1nc(-c2ccccc2)ncc1S(=O)(=O)c1ccccc1	L major viab 54
CC(C)(C)/C(Cn1cncn1)=N\OC(=O)Nc1ccc(Cl)cc1	L major viab 84.9
CC(C)[C@@H]1NC(=O)[C@H](CCCCN)NC(=O)[C@@H](Cc2c[nH]c3ccccc23)NC(=O)[C@H](Cc2ccc(O)cc2)NC(=O)[C@H](C)N(C)C(=O)[C@H](Cc2ccccc2)NC1=O	none (no result: L major viab, WT yeast gro inh, Arbovirus inh)
O=C(NCc1ccccn1)c1cn(-c2ccccc2)nc1-c1ccc(Cl)cc1	none
COc1cc(SC#N)ccc1N=Cc1c(C)[nH]n(-c2ccc(Cl)cc2)c1=O	CHOP inh 104
COC(=O)CSc1nnc(CNC(=O)c2ccc(OC)c(OC)c2)n1C	none
Cc1ccc(NC(=O)CN2CCCCCC2)c(Br)c1	CHOP inh 75.1
Cc1nnc(SCC(=O)c2cc(C)n(-c3ccc4c(c3)OCO4)c2C)s1	L major viab 61 (no result: CHOP inh)
CCc1cc(C(N)=S)ccn1	none (no result: L major viab)
Cc1cc(=O)[nH]c(NN=C2CCC(C(C)(C)C)CC2)n1 (stereo not given)	CHOP inh 82.1
CCCCOC(=O)Nc1cccc(Cl)c1C	none (no result: WT yeast gro inh)
Cc1cc2c(cc1C)CSC(c1ccccc1OC(=O)C(C)(C)C)SC2	WT yeast gro inh 64
NC(=O)CC(NC(=O)Cc1ccc(Br)cc1)c1ccc(NCc2ccc(F)cc2)c([N+](=O)[O-])c1 (stereo not given)	CHOP inh 93 (no result: L major viab, WT yeast gro inh, Arbovirus inh)
CCOC(=O)C1CCCN(C(=O)COc2ccc(N(C)S(=O)(=O)c3ccc(F)cc3)cc2)C1 (stereo not given)	none
COc1ccc(C2(CNC(=O)c3cc([N+](=O)[O-])cc([N+](=O)[O-])c3)CCCC2)cc1OC	L major viab 100
c1ccc(-c2nnc(C(c3ccccc3)c3ccccc3)o2)cc1	none
CC1(C)Oc2nc3ccccc3n2/C1=C\C#N	none
Cc1cccc(C(=O)Nc2ccc(C(=O)/C=C/c3cccnc3)cc2)c1	L major viab 100
CC(C)(C)c1ccc(C(=O)N2CCCN(c3ccc([N+](=O)[O-])cn3)CC2)cc1	none (no result: L major viab, WT yeast gro inh, Arbovirus inh)
O=C(CSCc1cnn(-c2ccccc2)c1-n1cccc1)N1CCN(Cc2ccccc2)CC1	L major viab 96.9, WT yeast gro inh 63.0
Cc1nnc(SCCn2c(N3CCC(Cc4ccccc4)CC3)nc3c2c(=O)[nH]c(=O)n3C)s1	none (no result: L major viab)
COc1ccc(-c2nc(-n3c(C)c(C(C)=O)c(C(C)=O)c3C)sc2C)cc1OC	L major viab 66
CC(=O)c1ccc(NC(=O)CSc2nc3nc(C)cc(C)n3n2)cc1	none
CCOc1cc(Br)c(Br)c(C=Nc2ccc(NC(C)=O)cc2)c1O	L major viab 68, CHOP inh 87
COc1ccc(CNc2nc3c(c(C(F)(F)F)n2)CCCCC3)cc1	CHOP inh 90 (no result: WT yeast gro inh)
CCOc1ccc2nc(NC(=O)CN3CCC(n4nnc5cc(F)ccc54)CC3)sc2c1	none
COc1ccccc1C(=O)N1CCN(Cc2ccc3c(c2)OCO3)CC1	none
O=C(CSCC(=O)NC1CC1)Nc1ccc2ccccc2c1	none
O=C(CC1S/C(=N/N=C/c2cccs2)NC1=O)Nc1ccc(Cl)cc1 (stereo not given)	L major viab 99, CHOP inh 94
COc1ccc(S(=O)(=O)Nc2c(C)ccc3nsnc23)cc1OC	none
COCCn1c(-c2ccccc2)cnc1SCC(=O)Nc1cccc2ccccc12	Arbovirus inh 37.6
Cn1cc(C(=O)N/N=C/C=C/c2ccccc2)ccc1=O	none
O=C(COC(=O)CCc1nc2ccccc2c(=O)[nH]1)NC(=O)NC1CCCC1	L major viab 53
CCCCCCNC(=O)CC(NS(=O)(=O)c1ccc(NC(C)=O)cc1)C(C)C (stereo not given)	none
COc1ccc(C2(O)CCN(CC(=O)Nc3nc(-c4ccccc4)cs3)CC2)cc1	none
CC(C(=O)NC1=NCCS1)N1C(=O)C2CC=CCC2C1=O (stereo not given)	CHOP inh 82.6
N/C(Cc1cccc2ccccc12)=N\OC(=O)c1cccs1	L major viab 58
O=C(CN1CCCCCCC1)N/N=C/c1ccc(F)cc1F	L major viab 60.6
CCc1ccc(C2c3[nH]c4ccccc4c3CCN2C(=O)CNC(N)=O)cc1 (stereo not given)	none
S=C(Nc1ccc(Cl)cc1)N(CCCN1CCOCC1)Cc1ccco1	L major viab 96
Cc1nc(SCC(=O)O)c2oc3ccccc3c2n1	none
Cc1cc(C)n2nc(C(=O)NC3CCCc4ccccc43)nc2n1 (stereo not given)	none
COc1ccc(-c2cc(-c3ccc(O)cc3)nc(N)c2C#N)cc1OC	L major viab 65
O=[N+]([O-])c1ccc(NCCCN2CCOCC2)c([N+](=O)[O-])c1	L major viab 84.5
CCCCC(=O)Nc1cccc(NC(=S)NC(=O)Cc2ccccc2)c1	L major viab 52
CCN1CCN(CCOc2ccc(Cl)cc2)CC1	L major viab 78
Nc1cccc(Oc2ccc([N+](=O)[O-])cc2)c1	none
Cc1cc(C)c(S(=O)(=O)NCc2ccc3c(c2)cc(C)n3C)c(C)c1	CHOP inh 70.9
O=C(CCC1CCCCC1)N1CCN(Cc2ccc3c(c2)OCO3)CC1	L major viab 96.0
Cc1ccc(CSCC(=O)N2CCN(Cc3ccc4c(c3)OCO4)CC2)cc1	L major viab 59.3
COc1ccccc1N(C(=O)c1ccncc1)c1nc(-c2ccc([N+](=O)[O-])cc2)cs1	L major viab 98.7
